Reference: PubChem BioAssay
“And” between values parts separate entries of the source, which are not always exact repeats. Equal values may be shown once. The source made the active and inactive calls.

Key:
[1] = system: Plasmodium falciparum Sir2 (PF13_0152, Sir2A); assay: Plasmodium falciparum Sir2A binding compounds – biochemical, small-molecule microarray, 635 nm fluorescence, primary screen (AID 1098); details: fluorescence 635 nm, higher = more signal;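 also: score merges spot fluorescence intensity with its signal-to-noise ratio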
[2] = probe aDKK1 binding to arrayed compounds – biochemical, biotinylated probe, 635/667 nm fluorescence, primary screen (AID 1099); details: small-molecule microarray, higher = more signal;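 also: score merges 667nm spot fluorescence with signal to noise across triplicate slides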
[3] = probe aCHRDL2 binding to arrayed compounds – biochemical, biotinylated probe, 635/667 nm fluorescence, primary screen (AID 1100); details: small-molecule microarray, higher = more signal
[4] = change in splice reporter luminescence, either direction, cell-based, HEK293, spliceosome inhibition project, primary screen (AID 1101); details: HEK293 splicing luciferase reporter, 24 h, higher = more signal, called active from +8 up or from −8 down;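 also: HEK293 cells carrying a splicing-competent luciferase reporter gene; test concentration not given here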
[5] = molecular target: Fibroblast growth factor 10 (Homo sapiens) (UniProt O15520); assay: compounds binding fibroblast growth factor 10 – biochemical, small-molecule microarray, 635 nm fluorescence, primary screen (AID 1102); details: FGF10 binding, fluorescence 635 nm, higher = more signal
[6] = system: glycogen synthase kinase-3 (GSK3A per assay name; protocol says GSK3B); assay: compounds binding glycogen synthase kinase-3 – biochemical, small-molecule microarray, 635 nm fluorescence, GSK3A, primary screen (AID 1103); details: fluorescence 635 nm, higher = more signal; also: the record names both GSK3A and GSK3B
[7] = molecular target: Epidermal growth factor receptor (Homo sapiens) (UniProt P00533); assay: compounds binding epidermal growth factor receptor – biochemical, small-molecule microarray, 635 nm fluorescence, primary screen (AID 1104); details: EGFR binding, higher = more signal;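 also: score merges 667 nm emission intensity with spot signal to noise over triplicate slides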
[8] = molecular target: Follistatin-related protein 3 (Homo sapiens) (UniProt O95633); assay: compounds binding follistatin-related protein 3 – biochemical, small-molecule microarray, 635 nm fluorescence, primary screen (AID 1105); details: FSTL3 binding, higher = more signal;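 also: score merges emission near 667 nm and signal to noise per printed spot across three slides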
[9] = molecular target: Dickkopf-related protein 1 (Homo sapiens) (UniProt O94907); assay: small molecules binding DKK1 protein – biochemical, small-molecule microarray, 635 nm fluorescence scan, primary screen (AID 1106); details: higher = more signal;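 also: score merges emission near 667 nm with signal to noise over three replicate slides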
[10] = system: Inhibin beta A chain (activin A); assay: small molecules binding activin A – biochemical, small-molecule microarray, 635 nm fluorescence scan, primary screen (AID 1107); details: INHBA, higher = more signal;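 also: mouse activin A protein probed at 4.33 µg/mL on printed slides; score merges bound-protein fluorescence near 667 nm with spot signal-to-noise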
[11] = system: Human papillomavirus type 1a protein E7 (residues 44-93); assay: small molecules binding HPV E7 44-93 – biochemical, small-molecule microarray, residues 44-93, 635 nm fluorescence, primary screen (AID 1108); details: fluorescence 635 nm, higher = more signal;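 also: E7 fragment applied at 1 µg/mL in TBST for 1 h at 4 C; score combines spot fluorescence with its signal to noise ratio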
[12] = hepatitis C replication reporter changes, two-sided – Huh7 cells, luciferase reporter, HCV replication inhibitor project, primary screen (AID 1109); details: Huh7 HCV replicon luciferase reporter, 48 h; higher = more signal;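 also: huh7 hepatoma cells harbouring a luciferase neomycin HCV replicon reporter; luciferase luminescence as measure of HCV replicon replication; test concentration not given here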
[13] = molecular target: Left-right determination factor 2 (Homo sapiens) (UniProt O00292); assay: small molecules binding LEFTY2 protein – biochemical, small-molecule microarray, 635 nm fluorescence scan, primary screen (AID 1110); details: higher = more signal
[14] = molecular target: Calmodulin-1 (Homo sapiens) (UniProt P0DP23); assay: small molecules binding calmodulin-1 with EGTA – biochemical, small-molecule microarray, Cy5-labelled CALM1, profiling panel (AID 1111); details: Cy5-CALM1 binding fluorescence, higher = more signal;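 also: labelled calmodulin applied in Tris saline Tween buffer holding calcium plus EGTA and DTT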
[15] = molecular target: Calmodulin-1 (Homo sapiens) (UniProt P0DP23); assay: small molecules binding Ca-loaded calmodulin-1 – biochemical, small-molecule microarray, Cy5-labelled CALM1, plus calcium, artefact control for SMM control-protein annotation, profiling panel (AID 1112); details: Cy5-CALM1 binding fluorescence, higher = more signal;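 also: score merges spot fluorescence with signal to noise from triplicate slides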
[16] = probe aWnt5a binding to arrayed compounds – biochemical, biotinylated probe, 635/667 nm fluorescence, primary screen (AID 1113); details: small-molecule microarray, higher = more signal;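 also: score merges 667 nm fluorescence intensity with signal-to-noise per printed feature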
[17] = probe aShh binding to arrayed compounds – biochemical, biotinylated probe, 635/667 nm fluorescence, primary screen (AID 1114); details: small-molecule microarray, higher = more signal;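 also: probe is biotin-labelled aShh protein from a stem cell growth factor screen; measures binding of labelled protein to compounds printed on the slide; score merges feature fluorescence at 667 nm with signal-to-noise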
[18] = probe aNog binding to arrayed compounds – biochemical, biotinylated probe, 635/667 nm fluorescence, primary screen (AID 1115); details: small-molecule microarray, higher = more signal;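 also: probe is biotinylated aNog protein used at 0.15 µg/mL for 1 h at 4 C; z-score combines 667 nm fluorescence of each spot with its signal to noise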
[19] = molecular target: Torsin-1A-interacting protein 1 (Homo sapiens) (UniProt Q5JTV8); assay: compound microarray binding of lysate hLAP1 – cell lysate, small-molecule microarray, COS7 lysate, 635/667 nm fluorescence, primary screen (AID 1116); details: 635 nm fluorescence, higher = more signal
[20] = molecular target: Alpha-bungarotoxin (Bungarus multicinctus) (UniProt P60615); assay: compounds binding labelled alpha-BTX control protein – biochemical, small-molecule microarray, Alexa647 label, 635/667 nm fluorescence, artefact control for SMM control protein annotation, profiling panel (AID 1117); details: alpha-BTX-A647 binding fluorescence, higher = more signal
Chain of Alpha-bungarotoxin (Bungarus multicinctus) (P60615 whole entry, looked up): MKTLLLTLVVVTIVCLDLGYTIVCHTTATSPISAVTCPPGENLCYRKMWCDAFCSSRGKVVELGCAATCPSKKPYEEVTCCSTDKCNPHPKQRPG

Chain of Torsin-1A-interacting protein 1 (Homo sapiens) (Q5JTV8 whole entry, looked up): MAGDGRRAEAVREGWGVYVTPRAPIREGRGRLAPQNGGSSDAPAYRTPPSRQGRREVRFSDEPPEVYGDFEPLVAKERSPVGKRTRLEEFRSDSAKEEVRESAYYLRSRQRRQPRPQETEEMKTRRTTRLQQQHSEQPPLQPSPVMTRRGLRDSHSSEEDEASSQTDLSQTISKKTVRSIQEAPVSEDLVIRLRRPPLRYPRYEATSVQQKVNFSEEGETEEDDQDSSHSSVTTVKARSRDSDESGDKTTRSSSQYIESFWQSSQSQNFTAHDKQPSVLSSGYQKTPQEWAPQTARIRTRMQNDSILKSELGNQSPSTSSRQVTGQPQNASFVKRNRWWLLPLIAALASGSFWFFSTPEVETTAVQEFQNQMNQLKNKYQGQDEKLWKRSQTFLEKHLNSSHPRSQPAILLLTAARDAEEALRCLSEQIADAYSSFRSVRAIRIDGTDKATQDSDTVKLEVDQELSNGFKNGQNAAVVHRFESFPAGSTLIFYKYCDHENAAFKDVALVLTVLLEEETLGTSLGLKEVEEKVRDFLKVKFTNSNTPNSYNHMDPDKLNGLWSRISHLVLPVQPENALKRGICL
Chain of Left-right determination factor 2 (Homo sapiens) (O00292 whole entry, looked up): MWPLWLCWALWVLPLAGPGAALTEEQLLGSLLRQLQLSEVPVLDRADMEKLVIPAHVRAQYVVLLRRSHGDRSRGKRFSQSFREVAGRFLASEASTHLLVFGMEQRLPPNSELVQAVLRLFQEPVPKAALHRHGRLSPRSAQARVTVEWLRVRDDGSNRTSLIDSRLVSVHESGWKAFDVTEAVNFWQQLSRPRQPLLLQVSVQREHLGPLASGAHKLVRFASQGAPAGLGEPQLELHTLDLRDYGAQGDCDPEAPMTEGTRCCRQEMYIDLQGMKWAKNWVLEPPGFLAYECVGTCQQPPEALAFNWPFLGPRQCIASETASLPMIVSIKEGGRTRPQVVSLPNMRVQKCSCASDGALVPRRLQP
Chain of Fibroblast growth factor 10 (Homo sapiens) (O15520 whole entry, looked up): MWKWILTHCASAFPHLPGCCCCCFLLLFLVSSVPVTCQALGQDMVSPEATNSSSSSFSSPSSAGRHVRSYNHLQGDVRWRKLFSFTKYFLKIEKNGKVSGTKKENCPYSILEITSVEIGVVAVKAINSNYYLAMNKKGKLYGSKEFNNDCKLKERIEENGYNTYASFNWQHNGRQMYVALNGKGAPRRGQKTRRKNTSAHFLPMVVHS
Chain of Dickkopf-related protein 1 (Homo sapiens) (O94907 whole entry, looked up): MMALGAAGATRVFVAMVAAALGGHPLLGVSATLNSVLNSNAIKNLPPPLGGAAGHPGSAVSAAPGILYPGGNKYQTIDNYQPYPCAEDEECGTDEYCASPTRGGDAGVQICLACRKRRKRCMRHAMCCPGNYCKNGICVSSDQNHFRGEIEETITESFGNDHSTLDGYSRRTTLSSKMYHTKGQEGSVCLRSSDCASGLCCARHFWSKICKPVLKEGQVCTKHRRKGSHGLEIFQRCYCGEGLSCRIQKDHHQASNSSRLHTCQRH
Chain of Epidermal growth factor receptor (Homo sapiens) (P00533 whole entry, looked up): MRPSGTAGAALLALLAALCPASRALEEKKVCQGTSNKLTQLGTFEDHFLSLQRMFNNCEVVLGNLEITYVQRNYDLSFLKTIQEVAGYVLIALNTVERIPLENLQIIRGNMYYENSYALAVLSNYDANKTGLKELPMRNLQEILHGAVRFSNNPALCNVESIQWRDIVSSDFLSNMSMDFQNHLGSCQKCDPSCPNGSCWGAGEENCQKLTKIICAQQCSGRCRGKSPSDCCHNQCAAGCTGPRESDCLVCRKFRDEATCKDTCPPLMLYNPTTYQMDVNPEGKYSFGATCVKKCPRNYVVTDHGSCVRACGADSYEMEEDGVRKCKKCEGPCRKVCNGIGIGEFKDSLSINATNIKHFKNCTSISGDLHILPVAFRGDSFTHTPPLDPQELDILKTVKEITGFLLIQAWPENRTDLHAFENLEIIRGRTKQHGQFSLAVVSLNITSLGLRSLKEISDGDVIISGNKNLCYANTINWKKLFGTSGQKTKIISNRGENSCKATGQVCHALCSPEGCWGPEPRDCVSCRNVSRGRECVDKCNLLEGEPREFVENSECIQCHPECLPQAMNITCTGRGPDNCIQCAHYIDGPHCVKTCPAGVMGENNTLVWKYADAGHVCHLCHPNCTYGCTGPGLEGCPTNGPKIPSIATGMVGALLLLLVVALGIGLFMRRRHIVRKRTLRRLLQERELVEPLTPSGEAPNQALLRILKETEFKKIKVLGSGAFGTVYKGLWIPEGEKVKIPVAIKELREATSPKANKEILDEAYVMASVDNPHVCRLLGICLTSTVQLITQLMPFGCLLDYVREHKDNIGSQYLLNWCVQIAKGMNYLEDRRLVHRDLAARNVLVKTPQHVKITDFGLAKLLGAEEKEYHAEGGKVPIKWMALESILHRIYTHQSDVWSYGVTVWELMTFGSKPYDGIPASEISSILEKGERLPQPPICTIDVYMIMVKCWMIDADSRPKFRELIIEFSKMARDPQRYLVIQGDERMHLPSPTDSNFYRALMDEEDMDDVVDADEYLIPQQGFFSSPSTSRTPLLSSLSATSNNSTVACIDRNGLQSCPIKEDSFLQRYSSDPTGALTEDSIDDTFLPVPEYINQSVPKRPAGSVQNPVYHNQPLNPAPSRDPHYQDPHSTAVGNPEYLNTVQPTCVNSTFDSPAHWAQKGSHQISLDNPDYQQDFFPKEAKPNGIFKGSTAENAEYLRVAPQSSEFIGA
Chain of Follistatin-related protein 3 (Homo sapiens) (O95633 whole entry, looked up): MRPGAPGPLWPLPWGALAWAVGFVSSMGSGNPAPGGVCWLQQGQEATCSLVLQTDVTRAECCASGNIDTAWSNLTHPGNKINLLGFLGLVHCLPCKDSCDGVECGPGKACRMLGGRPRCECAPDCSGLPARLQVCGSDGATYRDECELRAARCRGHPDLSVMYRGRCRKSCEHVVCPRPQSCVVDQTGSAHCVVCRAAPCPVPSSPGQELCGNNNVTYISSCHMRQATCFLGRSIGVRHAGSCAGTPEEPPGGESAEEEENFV

Compound | composite z-score [1] | composite z-score [2] | composite z-score [3] | z-score [4] | composite z-score [5] | composite z-score [6] | composite z-score [7] | composite z-score [8] | composite z-score [9] | composite z-score [10] | composite z-score [11] | z-score [12] | composite z-score [13] | composite z-score [14] | composite z-score [15] | composite z-score [16] | composite z-score [17] | composite z-score [18] | composite z-score [19] | composite z-score [20]
C=CCN(C(=O)C(c1cccs1)N(C(=O)/C=C\C(=O)O)C(C)(C)CO)C(C)(C)C (stereo not given) | -0.387 and -0.159 | -0.136 and -0.239 | 0.784 and 0.498 | -1.67 (inactive) and -1.52 (inactive) | -1.22 and -1.16 | -0.489 and -0.532 | -0.928 and -0.661 | -1.54 and -1.07 | -1.53 and -1.58 | -0.792 and -0.643 | -0.453 and -0.0211 | -0.0094 and 0.0766 | -2.3 and -1.73 | -0.243 and -0.782 | -0.403 and 0.164 | -0.124 and -0.197 | -0.0553 and -0.0769 | 0.945 and 0.25 | 0.78 and -0.351 | 0.489 and 0.895
CN1C(=O)C2CC=C([C@H]3Oc4ccccc4S(=O)(=O)N4CCC[C@@H]34)CC2C1=O (stereo not given in full) | 0.149 and 0.302 | -0.226 and -0.273 | -0.344 and -0.424 | 0.776 (inactive) and 0.117 (inactive) | -0.575 and -0.066 | -0.913 and -0.794 | -0.297 and -0.148 | -0.837 and -0.641 | 0.0379 and 0.305 | 0.315 and 0.808 | -1.21 and -1.99 | -0.539 and -0.95 | -0.356 and 0.11 | -0.931 and -0.686 | -0.803 and -0.798 | -0.1 and -0.0125 | -0.0553 and -0.0146 | -0.172 and -0.324 | 0.0203 and 0.0568 | 0.0847 and -0.814
CCOC(=O)[C@@H]1CC=C2CC1C(=O)N1CCC[C@@H]1[C@H]2O[Si](C)(C)C(C)(C)C (stereo not given in full) | -0.632 and -0.617 | -0.0776 and -0.228 | -0.0464 and -0.898 | 0.474 (inactive) and 0.337 (inactive) | -0.182 and -1.24 | -0.0945 and -1.32 | -0.762 and -0.649 | -0.552 and -0.744 | 0.055 and -0.0246 | 0.401 and 0.933 | -1.02 and -0.733 | -0.558 and -1.14 | -0.355 and 0.279 | -1.9 and -1.57 | -0.312 and -1.91 | -0.0512 and -0.252 | 0.0611 and -0.2 | -0.0863 and -0.48 | -0.496 and -1.03 | -0.922 and -1.49
CO[C@H]1COC(=O)[C@H](C)NC(=O)CC=C[C@@H](C)[C@H](OC)COC(=O)CC=C[C@@H]1C | 0.523 | -0.785 | -1.62 | 0.506 (inactive) | 0.504 | 1.04 | 1.49 | 1.45 | 1.62 | 1.68 | -1.05 | -0.885 | 0.955 | -0.884 | -0.822 | -0.0944 | -0.0337 | -0.198 | 0.169 | -0.0006
